Sampled rows, rich in hits. Any-hit rate of the full collection: about 4.2%.
S1P4 antag – blocks the human S1P4 receptor; 0.26% of 220,000 active; S1P4-expressing cells, antagonist mode, reporter read-out; AID 1510; inhibition, % at 4.98 µM; O95977; in the data active = inhibition above about 29%;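 also: 0% = wells stimulated with agonist and 100% = vehicle wells without agonist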
Target sequence (O95977 whole entry, looked up): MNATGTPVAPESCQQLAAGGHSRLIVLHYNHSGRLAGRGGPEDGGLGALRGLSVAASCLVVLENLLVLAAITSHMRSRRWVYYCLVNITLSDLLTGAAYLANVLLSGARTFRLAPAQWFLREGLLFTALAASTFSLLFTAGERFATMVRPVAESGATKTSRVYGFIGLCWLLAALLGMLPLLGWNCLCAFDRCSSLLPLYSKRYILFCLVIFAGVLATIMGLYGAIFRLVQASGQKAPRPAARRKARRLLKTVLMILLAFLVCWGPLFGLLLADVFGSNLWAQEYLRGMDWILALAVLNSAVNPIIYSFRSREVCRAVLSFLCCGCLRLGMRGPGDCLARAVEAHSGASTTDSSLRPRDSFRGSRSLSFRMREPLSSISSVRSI
Hsp70 act – transcriptional activators of Hsp70. activation, % at 10 µM. 0.04% of 200,000 active. HeLa Hsp70 promoter luciferase reporter, luminescence; scaled: vehicle 0, proteasome-inhibitor control 100%;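 active = activation above the mean across all tested compounds plus 3 SD, cutoff set per campaign, cut at about 5.5% in these data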;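 also: 100% = MG132 at 30 µM as the positive control and 0% = DMSO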
S1P4 ag – agonists of human S1P4 receptor | AID 1509 | S1P4-expressing cell line, agonist reporter assay | activation, % at 4.98 µM | 0.35% of 220,000 active; in the data active = activation above about 11%;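 also: 0% = DMSO vehicle and 100% = reference agonist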
CHOP inh – inhibitors of CHOP induction in ER stress response; CHO-K1 CHOP-promoter luciferase, tunicamycin-induced, 15-18 h; inhibition, % at 10 µM; 3.8% of 220,000 active; AID 2732;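 active = compounds that reduced the stress-induced luciferase reporter signal by more than about 70% of percent inhibition, limit read from the data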;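 also: 0% = tunicamycin plus vehicle and 100% = wells without tunicamycin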
* marks the source's active call; other numbers are inactive results; . = no result given.

SMILES | S1P4 antag | Hsp70 act | S1P4 ag | CHOP inh
CC(C)(C)N/N=C1\CC(c2ccccc2)Oc2ccccc21 (stereo unspecified) | -17 | 0 | 3 | 73*
CCc1cc2c(cc3c(=O)n(CC(=O)NCCCN(CC)CC)nc(CC)n32)s1 | -7 | 0 | 1 | 19
Cc1nn2c(NCCCN(C)C)c3c(nc2c1-c1ccccc1)CCC3 | 4 | 0 | -2 | 93*
CCCCN(CCCC)C1=Nc2ccccc2N/C1=C(/C#N)C(=O)OCC | -10 | 0 | -2 | 72*
CCC(C)C(NC(=O)C1CCC(C)CC1)C(=O)Nc1cc(OC)ccc1OC (stereo unspecified) | 6 | 0 | 0 | 82*
CCN(CC)C(=O)C(=O)Nc1cc(C(F)(F)F)ccc1Cl | -16 | 0 | 2 | -14
O=C(CSc1ccc(-c2ccncc2)nn1)c1ccc(Cl)cc1 | 3 | 0 | 0 | 4
CCc1ccccc1NC(=O)C1CCCN(S(=O)(=O)c2c(C)noc2C)C1 (stereo unspecified) | 16 | 0 | 0 | 18
COc1cccc(/C=N/NC(=O)C(=O)Nc2ccccc2OC(F)(F)C(F)F)c1O | -7 | 0 | 0 | 78*
CCOC(=O)c1nnc(-c2ccccc2)nc1Oc1ccccc1Cl | -11 | 0 | 2 | -16
CCOC(=O)c1c(-c2ccc(C)o2)csc1NC(=O)CN(C)CC(=O)Nc1ccc(C)cc1 | -15 | 0 | -3 | 89*
O=C(N/N=C/c1ccc[nH]1)c1ccccc1O | -15 | 0 | 3 | -5
CC(C)NS(=O)(=O)c1ccc(OCC(=O)Nc2ccc3c(c2)OCO3)c(Cl)c1 | -7 | 0 | 2 | 70*
Cc1ccc(NC(=O)c2cc(-n3cnnc3)ccc2Cl)cc1 | -4 | 0 | 1 | 33
CCOC(=O)C1=C(C)N(C)C(C)=C(C(=O)OCC)C1c1ccc(Cl)cc1 | -5 | 0 | 0 | 80*
CNc1oc(-c2ccccc2Cl)nc1P(=O)(c1ccccc1)c1ccccc1 | 3 | 0 | 1 | 80*
O=C(NCc1ccc(Cl)cc1)C1CCN(S(=O)(=O)c2cc([N+](=O)[O-])ccc2Cl)CC1 | -11 | 0 | 3 | -26
COc1ccc(N=Cc2c(O)n(-c3cccc(C)n3)c(=O)c3ccccc23)cc1 | 16 | 0 | 2 | -8
COc1ccc(/C=C/c2nnc(NC(=O)COc3cccc(C)c3)s2)cc1 | -10 | 0 | -1 | 39
C/C(=C\c1ccccc1)C(=O)N1CCN(c2cccc(C(F)(F)F)c2)CC1 | -10 | 0 | 1 | 82*
COc1ccc(OC)c2c1sc(=NC(=O)c1ccco1)n2C | -7 | 0 | -1 | 31
COc1ccccc1CNC(=O)c1cccc(NC(=O)c2ccccc2)c1 | -15 | 0 | -1 | 16
Cc1ccc(/C=C/C(=O)N2CCC(Cc3ccccc3)CC2)cc1 | -10 | 0 | 1 | 87*
NC(=S)n1[nH]c(-c2ccc([N+](=O)[O-])cc2)c(N=Nc2cccc(Cl)c2)c1=O | 3 | 0 | 1 | 83*
CC(C)c1ccc(OCc2nc(-c3ccccn3)no2)c(Br)c1 | 5 | 0 | -1 | 71*
SMILES | S1P4 antag | Hsp70 act | S1P4 ag | CHOP inh
CCCn1c(SCC(=O)N2CCCC(C)C2)nnc1-c1cccnc1 (stereo unspecified) | -15 | 0 | 0 | 12
COc1cccc(C(=O)OCCN(C)C(C)(C)C)c1 | -90 | 0 | 0 | -23
O=S(=O)(NCCNC/C=C/c1ccc(Br)cc1)c1cccc2cnccc12 | . | . | . | 95*
Cc1cc(CNC(=S)Nc2ccc(Br)cc2Cl)nn1C | -2 | 0 | 0 | 10
O=C(Cc1csc(Nc2nc(=S)[nH]c3ccccc23)n1)NCc1ccc(Cl)cc1 | -8 | 0 | -1 | -18
CCOC(=O)c1cc2c(ccn2C)n1Cc1cc(C)ccc1C | -17 | 0 | -1 | 90*
O=C(Cn1c(=O)oc2ccccc21)Nc1ccccc1N1CCOCC1 | 9 | 0 | -1 | -5
Cn1nnnc1-c1cc(Br)ccc1NC(=O)c1ccccc1 | -17 | 0 | 1 | 76*
COc1cccc(NC(=O)Nc2cc(C(=O)O)ccc2C)c1 | -15 | 0 | 0 | 11
CN(C)CCNC(=O)c1cc2c(s1)-c1ccccc1OC2 | 2 | 0 | 2 | 20
Cc1ccnc(NC(c2cccnc2)c2ccc3cccnc3c2O)c1 (stereo unspecified) | -10 | 0 | 1 | -24
CNC(=S)NNC(=O)COc1ccccc1C | -10 | 0 | 1 | -21
COc1nc(N/N=C/c2ccc(-c3cccc([N+](=O)[O-])c3)o2)nc(N2CCOCC2)n1 | -9 | 0 | 0 | 71*
Cc1ccc2[nH]c(=O)c(N3CCOCC3)c(-c3ccccc3)c2c1 | 7 | -1 | 1 | 76*
CCn1cc(CN2CCc3c([nH]c4ccccc34)C2c2ccc(F)c(OC)c2)c(C)n1 (stereo unspecified) | 13 | 0 | 0 | 70*
O=C(CSc1nc2ccccc2c(=O)n1Cc1ccc(Cl)cc1)NCc1cccs1 | -24 | 0 | 1 | 73*
CCOc1cc(-c2nc(-c3ccc(OC)cc3)no2)cc(OCC)c1OCC | 2 | 0 | 0 | 26
CC(C)(C)c1ccccc1NC(=O)c1ccco1 | 15 | 0 | 0 | 6
CCCC(=O)Nc1ccc(C(=O)NNC(=O)c2cccs2)cc1 | 10 | 0 | -1 | -27
CCOC(=O)C1CCCN(C(=O)Cn2sc3nc(C)cc(C)c3c2=O)C1 (stereo unspecified) | -3 | 0 | -2 | 109*
CCOc1ccc(C(=O)NC(=S)NC2CCCC2)cc1[N+](=O)[O-] | -4 | 0 | 0 | 71*
C#CCSc1ncc(-c2ccccc2)cn1 | -9 | 0 | 0 | -11
CC(=O)c1cccc(CN2CCN(Cc3ccc(C)cc3)C(CCO)C2)c1 (stereo unspecified) | 2 | 0 | 1 | 18
COc1ccc(-c2cc3nc(C)c(CCC(=O)NCc4ccco4)c(C)n3n2)c(OC)c1 | -16 | 0 | -3 | 15
CC1C/C(=C\c2cccnc2)C(=O)/C(=C/c2cccnc2)C1 (stereo unspecified) | 4 | 110* | -2 | 102*
Cc1cc(Cl)ccc1OCC(=O)n1cc(C(=O)c2cc(Cl)ccc2O)cn1 | -9 | 0 | 2 | 77*
Cc1ccc(-c2nnn(CC(=O)N(CC3CCCO3)C(C(=O)NC3CCCC3)c3ccc(O)cc3)n2)o1 (stereo unspecified) | 5 | 0 | 0 | 3
COc1ccc(-c2cc(C(=O)OCC(=O)Nc3cc(C)on3)c3ccccc3n2)cc1OC | 2 | 0 | -1 | 88*
Clc1cccc(N=NN2CCOCC2)c1Cl | 0 | . | 1 | 30
Cc1nn(S(=O)(=O)c2ccc(Cl)cc2)c(C)c1Sc1ccc([N+](=O)[O-])cc1 | -23 | 0 | 1 | 85*
